eIF4E 4G PPI: blocks eIF4E binding to eIF4G. P63073+Q04637. TR-FRET eIF4E-eIF4GI(517-606) binding, 2 h. inhibition, % at 21.7 µM. 0.37% of 220,000 active. AID 782;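 active means inhibition above about 30%, limit read from the data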
PERK inhibitor: inhibitors of human PERK kinase | inhibition, % at 5.6 µM | 0.17% of 220,000 active | Q9NZJ5 | AID 1416 | CHO PERK-DD fusion, SEAP luminescence translation reporter;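 active means inhibition above the mean inhibition of all tested compounds plus 3 SD, set separately per screening campaign, cut at about 2.9% in these data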;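 further: PERK kinase domain activated by AP20187 dimerizer at 100 nM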
PABP FP inh: blocks human PABP binding to poly(A) RNA; 1% of 290,000 active; calls only at 35 µM; AID 2014; fluorescence polarization;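 further: calls also rest on retests at 20 µM and on dose response follow-up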
Target sequence (P11940 whole entry, looked up): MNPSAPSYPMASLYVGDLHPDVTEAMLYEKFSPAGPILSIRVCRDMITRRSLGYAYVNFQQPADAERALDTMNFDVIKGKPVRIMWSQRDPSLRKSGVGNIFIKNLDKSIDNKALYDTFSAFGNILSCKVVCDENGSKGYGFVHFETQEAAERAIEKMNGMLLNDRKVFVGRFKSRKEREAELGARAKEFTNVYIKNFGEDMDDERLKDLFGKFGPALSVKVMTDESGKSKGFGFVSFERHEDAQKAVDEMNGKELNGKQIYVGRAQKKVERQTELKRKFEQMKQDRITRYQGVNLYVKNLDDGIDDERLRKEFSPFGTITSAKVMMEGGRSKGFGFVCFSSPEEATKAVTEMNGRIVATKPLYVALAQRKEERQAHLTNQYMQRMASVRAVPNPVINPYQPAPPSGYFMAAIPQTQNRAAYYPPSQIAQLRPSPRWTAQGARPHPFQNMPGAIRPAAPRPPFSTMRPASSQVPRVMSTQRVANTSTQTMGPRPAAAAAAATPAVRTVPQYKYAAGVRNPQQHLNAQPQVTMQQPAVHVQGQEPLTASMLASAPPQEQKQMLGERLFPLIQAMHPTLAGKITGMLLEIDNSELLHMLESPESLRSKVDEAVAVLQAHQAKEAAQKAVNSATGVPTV
PABP1 MLLE inh: inhibitors of microRNA-mediated deadenylation, human PABP1 MLLE binding; 0.36% of 360,000 active; inhibition, % at 20 µM; GST-MLLE / FITC-PAM2 fluorescence polarization; in the data active means inhibition above about 35%, passing the limit was not always enough
eIF4H inh: inhibitors of RNA binding by human eIF4H. Q15056. eIF4H fluorescence polarization binding assay. inhibition, % at 35 µM. 0.94% of 290,000 active. AID 2012;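 further: calls also rest on retests at 20 µM and on dose response follow-up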
Of the large screens only hits and unclear results are named; the others gave an inactive call. Compounds with a hit are over-represented: about 1.6% of the library has one in this group of screens. Unless noted, how the calls were made is not given here.

O=C(O)CCSc1nnc(COc2cccc3cccnc23)n1-c1ccccc1	none
CCOc1ccccc1NC(=O)CCS(=O)(=O)c1ccc(OC)cc1	PABP FP inh inconclusive
O=C(COC(=O)c1ccccc1Br)NCCC1=CCCCC1	none
O=C(CCNC(=O)c1ccccc1Cl)NCC(c1ccc(F)cc1)N1CCOCC1 (centres undefined)	none (no result: eIF4E 4G PPI, PERK inhibitor, PABP FP inh, eIF4H inh)
N#C/C(=C/c1ccc(N2CCCCCC2)o1)c1ccc(Cl)cc1	none
C=CCN=C(C)C1=C(O)CCC1=O	PERK inhibitor 2.9
O=C(CCCN1C(=O)/C(=C\c2ccco2)SC1=S)Nc1ccc2ccccc2c1	PABP FP inh active, eIF4H inh 78
O=C(O)c1cccc(-n2cccc2C=C2C(=O)c3ccccc3C2=O)c1	none
Cn1c(=O)n(C)c2cc([N+](=O)[O-])c(N3CCN(C(=O)c4cccc(F)c4)CC3)cc21	none
CC(Oc1ccc2ccccc2c1)C(=O)NNC(=O)Nc1ccccc1 (centres undefined)	none (no result: eIF4E 4G PPI, PERK inhibitor)
CCCCCC(=O)NC(NC(=S)N1CCOCC1)C(Cl)(Cl)Cl (centres undefined)	none
O=C(NCc1cccs1)C1Cc2c(-c3ccc(Cl)cc3)ccnc2O1 (centres undefined)	none (no result: eIF4E 4G PPI, PERK inhibitor, PABP FP inh, eIF4H inh)

Screening data as filed in PubChem BioAssay.
